About 1,200 (0.86%) of roughly 140,000 compounds were called active. This excerpt belongs to a sample that is enriched for actives. Unmarked numbers belong to inactive results. Rule as the data show it: active = activity change below about -25%; inactive = the rest.

Results on 28 compounds are retold here after PubChem BioAssay AID1645851 (National Center for Advancing Translational Sciences (NCATS), 2021).
% is scaled to controls: 0 for no effect and ±100 for the full control effect.

Inositol hexakisphosphate kinase 1 (Homo sapiens), sequence (Q92551 whole entry, looked up): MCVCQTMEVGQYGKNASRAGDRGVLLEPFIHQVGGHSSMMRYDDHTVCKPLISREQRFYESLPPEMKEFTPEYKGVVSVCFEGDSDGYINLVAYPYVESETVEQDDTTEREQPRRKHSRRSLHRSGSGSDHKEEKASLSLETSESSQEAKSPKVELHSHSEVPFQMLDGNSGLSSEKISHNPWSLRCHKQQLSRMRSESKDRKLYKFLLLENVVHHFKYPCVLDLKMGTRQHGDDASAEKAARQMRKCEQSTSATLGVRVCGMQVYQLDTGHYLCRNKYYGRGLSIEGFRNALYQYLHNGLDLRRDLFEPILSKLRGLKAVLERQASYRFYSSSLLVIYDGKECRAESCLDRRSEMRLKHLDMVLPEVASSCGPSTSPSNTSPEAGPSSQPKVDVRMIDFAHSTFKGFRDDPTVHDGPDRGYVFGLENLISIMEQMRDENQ

The assay deals with Inositol hexakisphosphate kinase 1 (Homo sapiens) (UniProt Q92551). Put plainly: Primary qHTS assay for small molecule inhibitors of Inositol hexaphosphate kinase 1 (IP6K1). Also: series mostly up to about 58 µM. As to conditions: ADP-Glo luminescence, 2 h, stronger effect = lower value. The procedure, abridged:
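ADP-Glo luminescence measures ADP made by human IP6K1 during a 2 h RT reaction with ATP/IP6 (mix at 1.3 mM/130 uM); top library doses 57.5 and 19.1 uM final.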
In general terms: In qHTS, concentration-response curves come from the screen itself.
As to `CCOc1ccc(CC(=O)NC2CCN(c3cc(-c4ccc(F)cc4)[nH]n3)CC2)cc1OCC`, the activity change was 22.5%.

Regarding `COc1cccc(Nc2n[nH]c(C(O)c3cccc(C(F)(F)F)c3)n2)c1` (stereo not drawn), the activity change was -3.83%.

As for `O=C(Nc1cc(-c2ccncc2)nn1-c1ccccc1)c1ccccc1F`, the activity change is -7.37%. The same measure for `Cc1ccc(C)c(NC(=O)C2CCCN(S(=O)(=O)c3cn(C)cn3)C2)c1` (stereo not drawn): 5.66%; for `CCOC(=O)c1ccc(NC(=O)CCS(=O)(=O)c2ccc3c(c2)oc(=O)n3C)cc1`: 9.62%; for `Cc1noc(C)c1-c1nccc2c(=O)cc(N3CCOCC3)oc12`: -13.2%.

For `CC(=O)N1CCN(c2ccc3nnc(-c4ccc(C)cn4)n3n2)CC1`, the activity change was -10.9%. With `CN1C[C@H](NS(C)(=O)=O)CCC[C@@H](C(=O)N(C)Cc2cccnc2)CC1=O` the figure was 5.58%; with `O=c1cc(-c2cccnc2)oc2c(-c3cccc(CO)c3)nccc12`, -18.5%. With `CCOc1ccc(C(=O)N2CCC(c3n[nH]c(=O)n3-c3ccccc3)CC2)cc1OCC` the figure was -6.36%; with `COc1ccc(-c2nn(CC(=O)Nc3ccccc3F)c3c2cnc2ccc(F)cc23)cc1`, 6.83%. For `CCOC(=O)c1ccc(CSc2nnc3cc(C)c4ccccc4n23)cc1`, the activity change was -36.2% (active).

Take `O=C(c1cccc(OC2CN(Cc3nccs3)C2)c1)N1CCOCC1`: the activity change is -3.36%. The same measure for `COc1ccc(-c2onc(C)c2C)cc1S(=O)(=O)NCc1cccs1`: 41.7%. With `CC(C)(Oc1nn(Cc2cccc(Cl)c2)c2ccccc12)C(=O)Nc1cccnc1` the figure was -0.544%; with `O=C(NCc1ccccc1)c1ccc2nc(-c3ccnc(Cl)c3)oc2c1`, -0.193%. With `COc1ccccc1-c1ccc(CN2CCC(NC(=O)c3ccncc3)C2)cc1` (stereo not drawn), the activity change was 24.3%. With `CCOC(=O)c1ccc(NC(=O)CCn2cnnn2)cc1` the figure was 7.68%. Take `COc1ccc2ncc3c(-c4ccc(C)c(C)c4)nn(CC(=O)NC4CCCC4)c3c2c1`: the activity change is -25.8% (active). Regarding `COc1c(C)cnc(CN(C)C(=O)C2CC(=O)N(C3CCCC3)C2)c1C` (stereo not drawn), the activity change was -26.5% (active).

As for `O=S(=O)(N[C@@H]1CCOC[C@H]1Oc1ccccn1)c1ccc(Cl)s1`, the activity change is -5.56%. With `COc1ccccc1-c1cc(-c2cn[nH]c2)c2onc(C)c2n1` the figure was -25.3% (active); with `COc1ccc(C2Cn3nnc(C(=O)N4CCN(C(=O)c5cccc(Cl)c5)CC4)c3CO2)cc1` (stereo not drawn), 2.61%. With `COc1cc(NC(=O)Nc2cccc(CNC(=O)O[C@H]3CCOC3)c2)ccc1-c1cnco1` the figure was -31.9% (active); with `O=C(NCCc1ccccc1F)c1ccc2nnc(-c3ccc(F)cc3)n2c1`, 1.1%; with `COc1ccccc1-c1cccc(C(=O)N2CCN(C(=O)Cc3ccc(F)cc3)CC2)c1`, 5.42%. The same measure for `O=c1cc(N2CCOCC2)oc2c(NCc3ccncc3)nccc12`: -7.16%; for `O=C(CN1C(=O)c2cccnc2Oc2ccc(Cl)cc21)NCCc1ccccc1`: -2.8%.
